Inconclusive results are not listed. Entries that show only a call come without a potency. Activity calls are given as the source filed them. The call rests on the fitted dose curve.

The target in the first test is Acetylcholinesterase (Homo sapiens) (UniProt P22303). As to the kind of experiment: Acetylcholinesterase (AChE) small molecule antagonists: colormetric cell-based qHTS assay (AID 1347395). Further: nearly all actives have a fitted effect of over 30% in size. The following applies: SH-SY5Y cells AChE activity, colorimetric (Ellman); series mostly up to 115 µM. Summed up: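 Neuroblastoma line SH-SY5Y supplied the enzyme; cells were preincubated with compound for 30 min at 37 C and 5% CO2. Acetylthiocholine with DTNB was then added for 90 min at 37 C, and thiocholine was measured by colour.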
Sequence of Acetylcholinesterase (Homo sapiens) (P22303 whole entry, looked up): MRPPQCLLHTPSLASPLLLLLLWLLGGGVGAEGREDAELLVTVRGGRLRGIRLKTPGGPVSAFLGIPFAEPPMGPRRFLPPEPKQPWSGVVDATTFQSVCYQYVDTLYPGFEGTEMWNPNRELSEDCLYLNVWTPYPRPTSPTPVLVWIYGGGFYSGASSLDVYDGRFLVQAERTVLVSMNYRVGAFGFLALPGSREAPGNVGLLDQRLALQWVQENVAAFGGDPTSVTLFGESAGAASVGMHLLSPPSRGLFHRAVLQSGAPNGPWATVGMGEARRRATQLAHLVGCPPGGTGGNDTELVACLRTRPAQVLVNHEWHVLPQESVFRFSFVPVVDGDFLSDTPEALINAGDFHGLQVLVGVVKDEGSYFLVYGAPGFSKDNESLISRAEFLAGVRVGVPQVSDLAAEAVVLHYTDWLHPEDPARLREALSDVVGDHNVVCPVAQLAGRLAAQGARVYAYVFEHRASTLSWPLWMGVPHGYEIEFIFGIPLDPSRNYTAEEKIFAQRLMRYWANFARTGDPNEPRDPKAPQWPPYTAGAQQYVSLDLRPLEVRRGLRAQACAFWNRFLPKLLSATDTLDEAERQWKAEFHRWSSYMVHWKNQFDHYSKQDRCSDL
(In general: In qHTS, concentration-response curves come from the screen itself.)
Take `CCOc1ccc2nc(S(N)(=O)=O)sc2c1`: the Potency result is “inactive”.

For `Cc1ccc(Cl)cc1`, the Potency entry is “inactive”.

As to `OC/C=C/c1ccccc1`, the Potency result is “inactive”.

Regarding `NC(CCC(=O)O)C(=O)O` (centres undefined), the Potency entry was “inactive”.

For the molecule `Nc1ncn([C@@H]2O[C@H](CO)[C@@H](O)[C@H]2O)c(=O)n1`, the Potency result was “inactive”.

Take `COC(C)(OC)OC`: the Potency entry was “inactive”.

In the case of `Cc1cc(C)c(S(=O)(=O)O)cc1N=Nc1cc(S(=O)(=O)O)c2ccccc2c1O`, the Potency entry was “inactive”.

With `C[C@]12CCC(=O)C=C1C=C[C@@H]1[C@@H]2CC[C@@]2(C)[C@H]1CC[C@@]21CCC(=O)O1`, the Potency result was “inactive”.

As for `C=C(C)C(=O)OCCCCCCCCCCCCC`, the Potency entry was “inactive”.

Consider `Brc1cc(Oc2cc(Br)c(Br)c(Br)c2Br)c(Br)c(Br)c1Br`, for which the Potency entry was “inactive”.

Regarding `Nc1ccc(O)c(N)c1`, the Potency result is “inactive”.

Turning to `CCCCC/C=C/CC(=O)OC`, the Potency result was “inactive”.

As to `c1cnc2c(n1)CCCC2`, the Potency entry was “inactive”.

With `CCCNC(C)C(=O)Nc1c(C)csc1C(=O)OC` (centres undefined), the Potency entry is “inactive”.

Regarding `c1ccc2ccccc2c1`, the Potency result is “inactive”.

On to `O=C1C(CCS(=O)c2ccccc2)C(=O)N(c2ccccc2)N1c1ccccc1` (centres undefined), for which the Potency entry is “inactive”.

With `OCc1ccc(Cl)cc1Cl`, the Potency result was “inactive”.

In the case of `Oc1ccccc1C=NCc1ccccc1`, the Potency entry was “inactive”.

As to `CCOc1cccc(-n2cc(C(=O)N3CCN(c4cc(C(=O)O)c5ccccc5c4)CC3)nc2-c2ccc(C)cc2)c1`, the Potency entry was “inactive”.

For `Cc1ccc(S(=O)(=O)N=C=O)cc1`, the Potency result was “inactive”.

Take `CCC(=O)OCCC(C)CCC=C(C)C` (centres undefined): the Potency result was “inactive”.

On to `c1ccc2nccnc2c1`, for which the Potency entry is “inactive”.

Consider `CC1(C)CCC[C@]2(C)[C@H]3CC(=O)O[C@]3(C)CC[C@@H]12`, for which the Potency result was “inactive”.

For another test the target is unchanged. As to the kind of experiment: Acetylcholinesterase (AChE) small molecule antagonists: enzyme-based qHTS assay (AID 1347397). Further: nearly all actives have a fitted effect of over 55% in size. The following applies: Potency: AChE enzyme activity inhibition; outcome: AChE enzyme activity inhibition; series mostly up to 115 µM. Summed up:
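Enzyme inhibition was scored from DTNB-detected thiocholine formed by recombinant human AChE acting on acetylthiocholine. The 30 min compound preincubation and 10 min substrate reaction were both run at room temperature, with DMSO as vehicle control.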
For `Nc1nc(N)c2nc(CNc3ccc(C(=O)N[C@@H](CCC(=O)O)C(=O)O)cc3)cnc2n1`, the Potency result is “inactive”.

`Cc1ccc(C(C)C)cc1`: the Potency result was “inactive”.

`O=C(O)CSCC(=O)NC1CCSC1=O` (centres undefined): the Potency entry is “inactive”.

Regarding `C[C@]12CCC(=O)C=C1CC[C@@H]1[C@@H]2[C@@H](O)C[C@@]2(C)[C@H]1CC[C@]2(O)C(=O)CO`, the Potency entry is “inactive”.

For the molecule `CN(C)CCC(c1ccccc1)c1ccccn1` (centres undefined), the Potency result was “inactive”.

Turning to `CCCCCCCCCCCCC`, the Potency result was “inactive”.

As to `C=CC(=C)CCC=C(C)C`, the Potency result was “inactive”.

On to `CCCOc1ccc2nc(NC(=O)OC)[nH]c2c1`, for which the Potency result was “inactive”.

Take `Cc1cc(C)cc(O)c1`: the Potency entry was “inactive”.

Consider `OC[C@H]1O[C@@H]2O[C@H]3[C@H](O)[C@@H](O)[C@@H](O[C@H]4[C@H](O)[C@@H](O)[C@@H](O[C@H]5[C@H](O)[C@@H](O)[C@@H](O[C@H]6[C@H](O)[C@@H](O)[C@@H](O[C@H]7[C@H](O)[C@@H](O)[C@@H](O[C@H]8[C@H](O)[C@@H](O)[C@@H](O[C@H]1[C@H](O)[C@H]2O)O[C@@H]8CO)O[C@@H]7CO)O[C@@H]6CO)O[C@@H]5CO)O[C@@H]4CO)O[C@@H]3CO`, for which the Potency entry was “inactive”.

Regarding `COc1ccc2c(c1)c(CC(=O)OCC(=O)O)c(C)n2C(=O)c1ccc(Cl)cc1`, the Potency result is “inactive”.

`Nc1ccc(S(=O)(=O)NCc2ccccc2)cc1`: the Potency entry was “inactive”.

Consider `CCCCCCCCCCC(CO)CCCCCCCC` (centres undefined), for which the Potency result was “inactive”.

Turning to `CCn1cc(C(=O)O)c(=O)c2cnc(N3CCNCC3)nc21`, the Potency entry is “inactive”.

As for `O=C(O)c1cn(C2CC2)c2cc(Cl)c(F)cc2c1=O`, the Potency result was “inactive”.

In the case of `CCCCCCCCCCCCCBr`, the Potency entry was “inactive”.

For `CCOCCn1c(C2CCN(CCc3ccc(C(C)(C)C(=O)O)cc3)CC2)nc2ccccc21`, the Potency entry is “inactive”.

For `CCOc1ccc2nc(S(N)(=O)=O)sc2c1`, the Potency result is “inactive”.

Consider `Cc1ccc(Cl)cc1`, for which the Potency result is “inactive”.

On to `OC/C=C/c1ccccc1`, for which the Potency entry is “inactive”.

With `NC(CCC(=O)O)C(=O)O` (centres undefined), the Potency entry was “inactive”.

On to `Nc1ncn([C@@H]2O[C@H](CO)[C@@H](O)[C@H]2O)c(=O)n1`, for which the Potency result was “inactive”.

Consider `COC(C)(OC)OC`, for which the Potency entry is “inactive”.

`Cc1cc(C)c(S(=O)(=O)O)cc1N=Nc1cc(S(=O)(=O)O)c2ccccc2c1O`: the Potency result was “inactive”.

On to `C[C@]12CCC(=O)C=C1C=C[C@@H]1[C@@H]2CC[C@@]2(C)[C@H]1CC[C@@]21CCC(=O)O1`, for which the Potency result is “inactive”.

On to `C=C(C)C(=O)OCCCCCCCCCCCCC`, for which the Potency result was “inactive”.

Consider `Brc1cc(Oc2cc(Br)c(Br)c(Br)c2Br)c(Br)c(Br)c1Br`, for which the Potency entry was “inactive”.

As to `Nc1ccc(O)c(N)c1`, the Potency result is “inactive”.

Regarding `CCCCC/C=C/CC(=O)OC`, the Potency entry was “inactive”.

`c1cnc2c(n1)CCCC2`: the Potency entry is “inactive”.

In the case of `CCCNC(C)C(=O)Nc1c(C)csc1C(=O)OC` (centres undefined), the Potency result was “inactive”.

`c1ccc2ccccc2c1`: the Potency result was “inactive”.

Consider `O=C1C(CCS(=O)c2ccccc2)C(=O)N(c2ccccc2)N1c1ccccc1` (centres undefined), for which the Potency result was “inactive”.

On to `OCc1ccc(Cl)cc1Cl`, for which the Potency result is “inactive”.

Consider `Oc1ccccc1C=NCc1ccccc1`, for which the Potency entry is “inactive”.

Take `CCOc1cccc(-n2cc(C(=O)N3CCN(c4cc(C(=O)O)c5ccccc5c4)CC3)nc2-c2ccc(C)cc2)c1`: the Potency result is “inactive”.

The values are drawn from PubChem BioAssay (Tox21).
